Legend:
Assay in all cases: log2 ratio of Biotin-Ahx-Ub-VS probe labelling (fragment/DMSO); higher = less target engagement (more negative = stronger competition), active = hit call of the paper (q ≤ 0.05, log2 ratio ≤ -1)
Details in all cases: compound concentration: 200 uM; treatment time: 3 h
[1] = target: T1, USP42 (UniProt Q9H9J4)
T1 sequence (whole entry): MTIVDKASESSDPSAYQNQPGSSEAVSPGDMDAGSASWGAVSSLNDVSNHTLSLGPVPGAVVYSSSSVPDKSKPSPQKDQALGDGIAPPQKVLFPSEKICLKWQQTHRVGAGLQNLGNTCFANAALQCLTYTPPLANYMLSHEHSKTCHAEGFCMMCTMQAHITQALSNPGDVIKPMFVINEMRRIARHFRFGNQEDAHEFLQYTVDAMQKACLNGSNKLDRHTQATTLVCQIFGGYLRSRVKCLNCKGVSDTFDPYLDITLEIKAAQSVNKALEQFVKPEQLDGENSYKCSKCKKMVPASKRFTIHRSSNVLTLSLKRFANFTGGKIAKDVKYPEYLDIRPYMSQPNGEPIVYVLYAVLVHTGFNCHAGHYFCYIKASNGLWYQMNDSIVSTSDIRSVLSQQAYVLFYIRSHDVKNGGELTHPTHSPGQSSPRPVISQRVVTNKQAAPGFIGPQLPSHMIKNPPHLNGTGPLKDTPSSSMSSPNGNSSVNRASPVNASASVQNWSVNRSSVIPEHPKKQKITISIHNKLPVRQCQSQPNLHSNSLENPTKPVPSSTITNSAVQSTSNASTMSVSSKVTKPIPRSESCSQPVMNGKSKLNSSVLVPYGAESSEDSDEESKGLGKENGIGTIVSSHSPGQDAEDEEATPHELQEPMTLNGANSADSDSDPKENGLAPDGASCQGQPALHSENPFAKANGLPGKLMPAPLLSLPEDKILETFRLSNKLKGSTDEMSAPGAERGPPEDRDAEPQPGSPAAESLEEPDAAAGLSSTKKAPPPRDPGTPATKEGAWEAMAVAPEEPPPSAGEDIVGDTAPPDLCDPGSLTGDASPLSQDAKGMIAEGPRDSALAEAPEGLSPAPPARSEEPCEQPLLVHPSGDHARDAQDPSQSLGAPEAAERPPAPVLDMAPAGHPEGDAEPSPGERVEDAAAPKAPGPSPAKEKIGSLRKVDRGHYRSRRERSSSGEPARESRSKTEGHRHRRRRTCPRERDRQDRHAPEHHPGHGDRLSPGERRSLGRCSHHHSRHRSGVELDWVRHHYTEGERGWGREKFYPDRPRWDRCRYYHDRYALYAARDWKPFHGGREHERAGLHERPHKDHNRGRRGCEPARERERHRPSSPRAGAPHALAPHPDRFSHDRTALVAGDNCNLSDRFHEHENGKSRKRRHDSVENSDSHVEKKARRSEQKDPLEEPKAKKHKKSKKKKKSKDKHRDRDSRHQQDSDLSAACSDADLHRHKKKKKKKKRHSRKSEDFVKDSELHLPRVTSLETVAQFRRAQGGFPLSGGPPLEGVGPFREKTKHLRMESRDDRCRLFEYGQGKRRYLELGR
Method in brief: (§1)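 Using Biotin-Ahx-Ub-VS at 0.5 µM final for 1 h, DUBs were labelled in HEK293T lysate (495 µg per sample) that had first been treated in triplicate with fragment at 200 µM or vehicle for 3 h. NeutrAvidin enrichment, LysC and trypsin digestion and diaPASEF LC-MS/MS followed. Spectronaut label-free quantities were global-median-normalised. Values are average log2 fragment/vehicle ratios by unpaired t-test, using proteins with ≥2 unique peptides.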

[2] = target: USP46 (UniProt P62068)
Method in brief: as §1

[3] = target: T2, USP47 (UniProt Q96K76)
T2 sequence (whole entry): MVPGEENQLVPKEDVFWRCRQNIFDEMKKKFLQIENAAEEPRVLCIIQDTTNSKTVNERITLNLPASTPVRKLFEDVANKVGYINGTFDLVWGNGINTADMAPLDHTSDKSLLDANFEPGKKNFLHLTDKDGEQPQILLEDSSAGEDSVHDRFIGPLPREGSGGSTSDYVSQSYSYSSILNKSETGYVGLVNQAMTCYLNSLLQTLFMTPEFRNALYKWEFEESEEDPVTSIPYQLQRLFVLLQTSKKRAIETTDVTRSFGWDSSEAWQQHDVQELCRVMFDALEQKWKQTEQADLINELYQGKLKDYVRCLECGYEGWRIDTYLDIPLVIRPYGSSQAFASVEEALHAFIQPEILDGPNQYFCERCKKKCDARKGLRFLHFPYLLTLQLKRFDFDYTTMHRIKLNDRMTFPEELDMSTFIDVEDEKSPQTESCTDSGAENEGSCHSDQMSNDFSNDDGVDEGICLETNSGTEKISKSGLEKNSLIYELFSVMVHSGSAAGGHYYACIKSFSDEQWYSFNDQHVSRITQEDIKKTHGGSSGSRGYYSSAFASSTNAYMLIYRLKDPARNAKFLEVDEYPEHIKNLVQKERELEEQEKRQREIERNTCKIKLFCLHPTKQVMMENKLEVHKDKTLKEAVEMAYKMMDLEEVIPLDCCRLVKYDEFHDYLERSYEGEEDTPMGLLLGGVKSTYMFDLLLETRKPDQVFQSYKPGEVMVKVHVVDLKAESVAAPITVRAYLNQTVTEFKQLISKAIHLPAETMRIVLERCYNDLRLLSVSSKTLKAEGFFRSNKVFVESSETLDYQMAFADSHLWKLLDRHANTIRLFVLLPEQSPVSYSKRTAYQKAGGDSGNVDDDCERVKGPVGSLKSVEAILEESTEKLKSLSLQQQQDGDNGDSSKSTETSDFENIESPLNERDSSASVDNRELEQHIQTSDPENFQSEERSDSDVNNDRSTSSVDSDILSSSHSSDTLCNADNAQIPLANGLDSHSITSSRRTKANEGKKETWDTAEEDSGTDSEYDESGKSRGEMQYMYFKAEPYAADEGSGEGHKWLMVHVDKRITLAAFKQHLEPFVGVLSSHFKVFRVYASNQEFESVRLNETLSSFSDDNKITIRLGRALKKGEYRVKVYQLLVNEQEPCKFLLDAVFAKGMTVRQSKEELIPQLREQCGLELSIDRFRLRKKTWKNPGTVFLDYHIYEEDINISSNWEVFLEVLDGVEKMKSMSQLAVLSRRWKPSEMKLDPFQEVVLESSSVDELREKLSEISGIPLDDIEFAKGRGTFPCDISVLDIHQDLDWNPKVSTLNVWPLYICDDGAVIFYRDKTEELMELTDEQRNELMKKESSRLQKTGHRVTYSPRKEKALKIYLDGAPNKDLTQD
Method in brief: as §1

[4] = target: T3, USP48 (UniProt Q86UV5)
T3 sequence (whole entry): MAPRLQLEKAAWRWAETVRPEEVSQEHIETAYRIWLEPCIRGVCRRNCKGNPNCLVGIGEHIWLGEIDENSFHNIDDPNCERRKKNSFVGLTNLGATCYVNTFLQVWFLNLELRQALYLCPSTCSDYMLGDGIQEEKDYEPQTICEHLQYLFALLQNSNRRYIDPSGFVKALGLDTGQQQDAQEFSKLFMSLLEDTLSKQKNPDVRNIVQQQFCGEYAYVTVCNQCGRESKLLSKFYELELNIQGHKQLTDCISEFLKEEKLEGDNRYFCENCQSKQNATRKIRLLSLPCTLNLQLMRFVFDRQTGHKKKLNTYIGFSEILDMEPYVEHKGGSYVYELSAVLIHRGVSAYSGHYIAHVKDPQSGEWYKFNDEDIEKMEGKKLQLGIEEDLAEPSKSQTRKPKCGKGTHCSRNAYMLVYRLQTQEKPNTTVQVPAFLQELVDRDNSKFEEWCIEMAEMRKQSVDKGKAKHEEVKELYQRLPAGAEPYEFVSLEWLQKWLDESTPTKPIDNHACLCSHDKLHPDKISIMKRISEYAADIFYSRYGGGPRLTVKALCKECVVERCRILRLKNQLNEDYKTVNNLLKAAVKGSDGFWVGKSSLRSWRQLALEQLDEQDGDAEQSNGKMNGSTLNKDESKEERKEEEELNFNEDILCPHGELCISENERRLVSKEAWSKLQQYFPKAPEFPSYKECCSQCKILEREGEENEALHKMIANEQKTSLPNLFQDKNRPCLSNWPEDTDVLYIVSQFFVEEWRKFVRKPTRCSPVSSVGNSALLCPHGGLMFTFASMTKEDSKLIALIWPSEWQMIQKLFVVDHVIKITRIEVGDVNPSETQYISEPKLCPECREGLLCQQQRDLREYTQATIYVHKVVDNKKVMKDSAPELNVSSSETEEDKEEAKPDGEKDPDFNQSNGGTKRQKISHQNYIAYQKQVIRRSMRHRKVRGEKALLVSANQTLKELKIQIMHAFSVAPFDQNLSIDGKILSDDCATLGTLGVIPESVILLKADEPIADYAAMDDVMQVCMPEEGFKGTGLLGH
Method in brief: as §1

[5] = target: T4, USP5 (UniProt P45974)
T4 sequence (whole entry): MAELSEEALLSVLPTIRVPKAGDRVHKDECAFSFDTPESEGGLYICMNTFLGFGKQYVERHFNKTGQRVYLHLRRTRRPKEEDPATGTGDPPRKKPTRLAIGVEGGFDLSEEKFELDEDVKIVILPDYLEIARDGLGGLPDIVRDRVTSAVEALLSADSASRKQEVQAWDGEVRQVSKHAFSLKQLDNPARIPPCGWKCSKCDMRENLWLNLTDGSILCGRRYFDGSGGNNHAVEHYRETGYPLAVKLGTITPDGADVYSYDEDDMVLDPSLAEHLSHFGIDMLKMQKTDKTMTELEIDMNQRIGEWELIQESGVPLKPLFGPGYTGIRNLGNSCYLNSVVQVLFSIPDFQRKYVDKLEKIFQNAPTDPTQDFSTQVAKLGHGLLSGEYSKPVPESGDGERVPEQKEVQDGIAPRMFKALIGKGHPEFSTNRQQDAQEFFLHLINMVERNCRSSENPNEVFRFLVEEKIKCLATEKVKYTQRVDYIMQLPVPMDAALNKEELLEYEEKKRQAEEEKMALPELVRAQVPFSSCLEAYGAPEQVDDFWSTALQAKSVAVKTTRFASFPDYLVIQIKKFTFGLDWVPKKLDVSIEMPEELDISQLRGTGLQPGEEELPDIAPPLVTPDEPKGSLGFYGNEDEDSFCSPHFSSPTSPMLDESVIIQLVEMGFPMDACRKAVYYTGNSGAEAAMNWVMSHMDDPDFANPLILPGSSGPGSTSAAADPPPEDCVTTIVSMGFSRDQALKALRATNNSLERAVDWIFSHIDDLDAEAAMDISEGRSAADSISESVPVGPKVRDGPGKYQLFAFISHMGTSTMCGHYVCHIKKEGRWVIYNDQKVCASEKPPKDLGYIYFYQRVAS
Method in brief: as §1

[6] = target: USP54 (UniProt Q70EL1)
Method in brief: as §1

[7] = target: USP7 (UniProt Q93009)
Method in brief: as §1

[8] = target: T5, USP8 (UniProt P40818)
T5 sequence (whole entry): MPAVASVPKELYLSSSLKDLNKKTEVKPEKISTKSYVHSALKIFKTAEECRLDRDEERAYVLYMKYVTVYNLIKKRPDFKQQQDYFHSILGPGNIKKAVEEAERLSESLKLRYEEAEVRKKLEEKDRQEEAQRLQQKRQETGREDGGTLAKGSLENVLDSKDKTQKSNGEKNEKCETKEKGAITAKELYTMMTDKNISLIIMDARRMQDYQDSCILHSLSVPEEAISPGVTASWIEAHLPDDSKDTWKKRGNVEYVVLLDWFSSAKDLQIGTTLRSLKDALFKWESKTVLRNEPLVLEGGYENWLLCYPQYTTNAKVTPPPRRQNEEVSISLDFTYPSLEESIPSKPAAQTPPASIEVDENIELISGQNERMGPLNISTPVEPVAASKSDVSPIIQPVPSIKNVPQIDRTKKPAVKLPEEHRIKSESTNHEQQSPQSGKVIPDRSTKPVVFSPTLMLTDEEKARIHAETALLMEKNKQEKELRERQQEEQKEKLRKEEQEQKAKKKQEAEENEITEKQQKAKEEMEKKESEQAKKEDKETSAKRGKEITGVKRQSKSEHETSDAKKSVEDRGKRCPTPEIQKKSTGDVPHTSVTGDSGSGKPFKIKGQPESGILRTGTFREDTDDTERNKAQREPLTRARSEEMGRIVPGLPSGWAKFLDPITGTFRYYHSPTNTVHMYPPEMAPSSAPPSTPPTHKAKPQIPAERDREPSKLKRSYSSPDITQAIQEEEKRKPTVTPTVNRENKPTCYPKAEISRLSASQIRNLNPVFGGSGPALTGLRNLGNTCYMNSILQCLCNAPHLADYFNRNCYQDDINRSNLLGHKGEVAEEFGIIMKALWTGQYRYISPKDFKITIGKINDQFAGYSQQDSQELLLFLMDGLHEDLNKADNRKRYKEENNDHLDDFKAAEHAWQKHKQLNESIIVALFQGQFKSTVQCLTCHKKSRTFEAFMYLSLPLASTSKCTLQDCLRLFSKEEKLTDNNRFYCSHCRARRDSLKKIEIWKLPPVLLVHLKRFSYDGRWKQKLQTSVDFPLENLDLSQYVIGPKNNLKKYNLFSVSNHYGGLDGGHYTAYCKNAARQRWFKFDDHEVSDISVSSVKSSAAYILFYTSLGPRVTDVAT
Method in brief: as §1

Measured: log2 ratio of Biotin-Ahx-Ub-VS probe labelling

Sequence of USP54 (Q70EL1 whole entry): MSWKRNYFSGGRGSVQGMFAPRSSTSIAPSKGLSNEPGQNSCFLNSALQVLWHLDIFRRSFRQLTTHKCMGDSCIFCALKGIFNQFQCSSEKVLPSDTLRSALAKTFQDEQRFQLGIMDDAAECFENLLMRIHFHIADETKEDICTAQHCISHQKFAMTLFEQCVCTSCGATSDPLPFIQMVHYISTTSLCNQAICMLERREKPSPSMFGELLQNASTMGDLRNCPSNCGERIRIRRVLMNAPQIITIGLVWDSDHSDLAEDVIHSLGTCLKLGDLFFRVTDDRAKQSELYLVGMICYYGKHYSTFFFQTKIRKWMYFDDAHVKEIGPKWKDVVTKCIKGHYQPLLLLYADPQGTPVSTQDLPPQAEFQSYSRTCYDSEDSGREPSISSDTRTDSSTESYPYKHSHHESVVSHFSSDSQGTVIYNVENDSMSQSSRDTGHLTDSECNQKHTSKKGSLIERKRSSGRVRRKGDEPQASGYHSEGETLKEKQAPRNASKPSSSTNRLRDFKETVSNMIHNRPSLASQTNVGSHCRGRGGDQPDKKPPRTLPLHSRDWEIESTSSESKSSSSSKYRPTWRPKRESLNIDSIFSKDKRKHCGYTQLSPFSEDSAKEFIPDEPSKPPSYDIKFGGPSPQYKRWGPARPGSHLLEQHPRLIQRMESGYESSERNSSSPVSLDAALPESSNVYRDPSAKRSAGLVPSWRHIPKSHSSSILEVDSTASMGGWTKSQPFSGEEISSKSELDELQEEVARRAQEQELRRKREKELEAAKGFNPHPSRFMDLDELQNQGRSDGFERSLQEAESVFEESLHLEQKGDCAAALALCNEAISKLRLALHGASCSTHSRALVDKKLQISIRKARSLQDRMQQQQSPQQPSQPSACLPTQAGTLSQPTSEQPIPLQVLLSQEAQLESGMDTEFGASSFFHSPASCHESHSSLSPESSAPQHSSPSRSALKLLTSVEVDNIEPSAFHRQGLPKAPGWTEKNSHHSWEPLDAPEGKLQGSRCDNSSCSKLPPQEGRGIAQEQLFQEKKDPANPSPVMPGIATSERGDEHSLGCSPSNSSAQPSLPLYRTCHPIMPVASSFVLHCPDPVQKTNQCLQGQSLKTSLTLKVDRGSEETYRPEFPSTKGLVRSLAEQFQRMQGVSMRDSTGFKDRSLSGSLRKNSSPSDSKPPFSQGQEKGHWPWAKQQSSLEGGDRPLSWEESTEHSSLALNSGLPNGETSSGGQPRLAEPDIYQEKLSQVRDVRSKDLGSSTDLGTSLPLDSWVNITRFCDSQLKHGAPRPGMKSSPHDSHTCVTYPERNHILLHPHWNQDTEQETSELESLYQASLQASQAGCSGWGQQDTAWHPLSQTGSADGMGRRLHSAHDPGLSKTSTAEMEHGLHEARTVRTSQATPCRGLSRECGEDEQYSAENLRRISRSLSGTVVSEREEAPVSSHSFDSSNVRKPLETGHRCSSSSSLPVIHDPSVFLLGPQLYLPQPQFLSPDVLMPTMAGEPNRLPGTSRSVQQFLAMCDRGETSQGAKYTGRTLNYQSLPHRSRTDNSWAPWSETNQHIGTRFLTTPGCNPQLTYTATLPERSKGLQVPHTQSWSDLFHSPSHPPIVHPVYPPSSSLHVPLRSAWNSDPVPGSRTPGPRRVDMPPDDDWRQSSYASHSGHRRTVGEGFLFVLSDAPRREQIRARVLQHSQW
Sequence of USP7 (Q93009 whole entry, looked up): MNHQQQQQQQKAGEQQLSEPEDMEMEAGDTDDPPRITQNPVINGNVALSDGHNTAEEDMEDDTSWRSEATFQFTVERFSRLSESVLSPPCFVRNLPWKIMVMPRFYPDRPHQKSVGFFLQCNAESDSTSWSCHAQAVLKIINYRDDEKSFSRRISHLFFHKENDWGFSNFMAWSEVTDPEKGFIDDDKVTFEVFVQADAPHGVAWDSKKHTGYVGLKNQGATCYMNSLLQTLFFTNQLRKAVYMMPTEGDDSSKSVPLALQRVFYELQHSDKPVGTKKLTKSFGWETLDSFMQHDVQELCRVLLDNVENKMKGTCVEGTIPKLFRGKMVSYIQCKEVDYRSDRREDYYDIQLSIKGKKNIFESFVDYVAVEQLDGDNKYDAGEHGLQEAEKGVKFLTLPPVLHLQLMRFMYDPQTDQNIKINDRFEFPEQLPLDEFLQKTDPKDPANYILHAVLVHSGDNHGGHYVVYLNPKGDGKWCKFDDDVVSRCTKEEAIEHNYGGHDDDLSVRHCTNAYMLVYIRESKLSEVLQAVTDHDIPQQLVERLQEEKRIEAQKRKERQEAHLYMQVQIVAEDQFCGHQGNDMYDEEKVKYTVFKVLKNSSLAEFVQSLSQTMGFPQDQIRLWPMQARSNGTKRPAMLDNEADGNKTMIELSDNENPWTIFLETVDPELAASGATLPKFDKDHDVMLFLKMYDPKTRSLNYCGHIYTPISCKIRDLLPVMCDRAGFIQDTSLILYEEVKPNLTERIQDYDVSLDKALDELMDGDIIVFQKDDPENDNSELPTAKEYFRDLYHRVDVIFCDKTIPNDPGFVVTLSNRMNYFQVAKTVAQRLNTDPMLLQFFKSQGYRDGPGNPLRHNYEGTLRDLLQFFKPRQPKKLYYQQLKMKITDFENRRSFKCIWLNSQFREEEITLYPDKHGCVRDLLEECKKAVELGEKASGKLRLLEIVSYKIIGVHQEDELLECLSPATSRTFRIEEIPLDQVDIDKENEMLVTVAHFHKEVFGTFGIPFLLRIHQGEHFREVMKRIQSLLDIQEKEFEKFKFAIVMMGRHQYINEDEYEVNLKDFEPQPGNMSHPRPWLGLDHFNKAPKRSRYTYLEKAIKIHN
Sequence of USP46 (P62068 whole entry): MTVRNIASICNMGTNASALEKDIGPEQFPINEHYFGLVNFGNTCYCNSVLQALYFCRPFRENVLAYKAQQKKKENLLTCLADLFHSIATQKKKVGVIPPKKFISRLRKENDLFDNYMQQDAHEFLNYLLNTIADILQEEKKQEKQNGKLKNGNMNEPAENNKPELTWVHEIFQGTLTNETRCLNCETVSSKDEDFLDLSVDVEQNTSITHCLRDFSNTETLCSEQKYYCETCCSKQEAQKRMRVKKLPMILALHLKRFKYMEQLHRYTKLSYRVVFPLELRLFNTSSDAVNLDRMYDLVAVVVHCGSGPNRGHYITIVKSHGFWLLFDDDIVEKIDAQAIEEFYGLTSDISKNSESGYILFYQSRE

Cl.O=C(CCl)N1CCn2cncc2C1
inactive: [1] 0.404 | [2] -0.137 | [3] 0.174 | [4] -0.0876 | [5] -0.362 | [6] 0.158 | [7] -0.527 | [8] -0.217
